Screens from PubChem.
Compounds with a hit are over-represented: about 1.1% of the library has one in this group of screens.
GalR3 antagonist: blocks the human galanin receptor 3; HEK293 GalR3-CNG cAMP membrane potential fluorescence; galR3 body fused to GalR1 C-terminus; 0.44% of 360,000 active; inhibition, % at 3 µM; AID 651719; O60755;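 active = inhibition above the screen-wide average plus 3 SD, cut at about 13% in these data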;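 also: forskolin and galanin both at EC90 stimulate the cells; cAMP rise reported by CNG channel membrane potential dye signal; 0% = forskolin plus galanin with DMSO and 100% = forskolin alone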
COUP-TFII inh: NR2F2 (human) inhibition, primary screen; HEK293T NGFI-A luciferase reporter, luminescence; P24468; inhibition, % at 8.6 µM; 0.7% of 370,000 active; AID 686940;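 active = inhibition above a per-plate cutoff, mean inhibition of test wells between control levels plus 3 SD, cut at about 38% in these data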;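 also: cells cotransfected with COUP-TFII expression vector driving the NGFI-A reporter; 0% = median of COUP-TF2 test wells and 100% = reporter-only cells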
NCOA3 inh: inhibits human SRC3 coactivator; AID 588352; Q9Y6Q9; inhibition, % at 3.6 µM; HEK293 GAL4-SRC3 luciferase reporter, luminescence; 0.17% of 360,000 active;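 active = inhibition above a per-campaign cutoff, the mean of all compounds plus 3 SD, cut at about 60% in these data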;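 also: 0% = DMSO-treated cells and 100% = gossypol-treated cells at 36 µM; higher means less SRC3-driven luciferase light from the GAL4 reporter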
SRC1 inh: inhibitors of human steroid receptor coactivator 1 (SRC1). Q15788. HEK293 GAL4-SRC1 luciferase reporter, luminescence. inhibition, % at 3.6 µM. 0.12% of 360,000 active;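 active = inhibition above the campaign mean plus 3 SD, with each screening campaign given its own cutoff, cut at about 60% in these data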;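 also: 0% = DMSO treated cells and 100% = gossypol at 36 µM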
LRH-1 inv ag: NR5A2 inverse agonism in reporter assay. O00482. HEK293T StAR-luciferase reporter, LRH-1 transfected, 24 h. inhibition, % at 3.6 µM. 0.13% of 360,000 active. AID 602396;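 active = inhibition above the mean inhibition of all tested compounds plus 3 SD, cut at about 73% in these data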;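 also: 0% = DMSO wells and 100% = reporter-only cells lacking LRH-1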
SRC2 inh: inhibits human steroid receptor coactivator 2; Q15596; HEK293 GAL4-SRC2 luciferase reporter, luminescence; inhibition, % at 9 µM; 0.17% of 370,000 active;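 active = inhibition above the mean inhibition of all tested compounds plus 3 SD, set per campaign, cut at about 52% in these data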;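 also: 0% = DMSO treated cells and 100% = cells given Gossypol at 36 µM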
Target sequence (Q15596 whole entry, looked up, the tested form may be a part): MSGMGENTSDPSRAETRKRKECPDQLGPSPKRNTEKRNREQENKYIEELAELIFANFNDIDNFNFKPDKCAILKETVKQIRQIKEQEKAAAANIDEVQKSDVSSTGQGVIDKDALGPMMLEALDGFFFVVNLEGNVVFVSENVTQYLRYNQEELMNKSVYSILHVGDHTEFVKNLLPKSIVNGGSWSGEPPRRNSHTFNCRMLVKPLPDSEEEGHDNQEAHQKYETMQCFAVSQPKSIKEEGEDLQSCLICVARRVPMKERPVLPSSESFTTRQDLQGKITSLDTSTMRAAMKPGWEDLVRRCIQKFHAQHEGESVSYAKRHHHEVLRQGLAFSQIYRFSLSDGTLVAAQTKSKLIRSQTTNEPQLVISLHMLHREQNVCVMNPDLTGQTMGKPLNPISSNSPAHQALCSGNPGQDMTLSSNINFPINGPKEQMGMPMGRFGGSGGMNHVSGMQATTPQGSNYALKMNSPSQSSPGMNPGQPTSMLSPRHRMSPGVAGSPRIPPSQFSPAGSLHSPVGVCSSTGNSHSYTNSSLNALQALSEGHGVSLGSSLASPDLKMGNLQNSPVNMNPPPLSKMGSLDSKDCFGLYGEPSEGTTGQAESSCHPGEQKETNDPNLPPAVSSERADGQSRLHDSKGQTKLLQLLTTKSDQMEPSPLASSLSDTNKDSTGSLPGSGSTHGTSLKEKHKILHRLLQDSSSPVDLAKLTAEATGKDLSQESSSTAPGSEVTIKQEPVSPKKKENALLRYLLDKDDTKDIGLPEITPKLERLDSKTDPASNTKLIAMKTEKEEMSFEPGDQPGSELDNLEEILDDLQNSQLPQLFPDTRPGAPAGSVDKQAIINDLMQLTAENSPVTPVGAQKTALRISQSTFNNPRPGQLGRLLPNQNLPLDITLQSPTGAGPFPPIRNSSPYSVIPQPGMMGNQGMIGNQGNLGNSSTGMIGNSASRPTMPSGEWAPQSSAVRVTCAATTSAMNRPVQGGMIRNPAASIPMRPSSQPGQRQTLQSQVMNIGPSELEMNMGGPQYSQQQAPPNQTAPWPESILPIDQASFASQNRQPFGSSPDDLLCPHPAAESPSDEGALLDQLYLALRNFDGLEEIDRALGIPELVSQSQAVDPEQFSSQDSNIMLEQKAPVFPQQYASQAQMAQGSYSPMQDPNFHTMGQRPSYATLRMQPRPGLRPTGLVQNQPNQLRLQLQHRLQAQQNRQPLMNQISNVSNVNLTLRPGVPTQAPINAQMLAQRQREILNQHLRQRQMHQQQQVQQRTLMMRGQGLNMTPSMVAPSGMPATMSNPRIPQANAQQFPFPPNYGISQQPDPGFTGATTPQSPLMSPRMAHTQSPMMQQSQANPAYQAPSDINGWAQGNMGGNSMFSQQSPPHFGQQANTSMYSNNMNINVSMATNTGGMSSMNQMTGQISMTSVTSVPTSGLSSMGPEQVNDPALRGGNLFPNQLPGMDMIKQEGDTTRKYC
VP16 Luc counter: counter-screen for COUP-TFII antagonists: inhibitors of VP16; shares compounds with COUP-TFII inh; HEK293 Gal4-VP16 luciferase reporter, luminescence; inhibition, % at 8.5 µM; 25% of 2,500 active; in the data active = inhibition above about 13%
NR2F2 inh conf: confirmation of human COUP-TFII (NR2F2) inhibitors; shares compounds with COUP-TFII inh; HEK293 NGFI-A luciferase reporter, luminescence; inhibition, % at 8.5 µM; 45% of 2,500 active; AID 687008;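 active = mean inhibition over three repeats above a set limit taken from the earlier primary screen, cut at about 38% in these data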;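 also: 100% = cells given the luciferase reporter alone without the COUP-TF2 vector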
Numbers without * were called inactive; nt = no result shown.

SMILES | GalR3 antagonist | COUP-TFII inh | NCOA3 inh | SRC1 inh | LRH-1 inv ag | SRC2 inh | VP16 Luc counter | NR2F2 inh conf
CSc1cccc(NS(=O)(=O)c2ccc3c(c2)CCN3C(C)=O)c1 | -11.4 | 45.3* | 22.7 | 19.1 | 9.0 | 23.7 | 6.1 | 48.1*
Cc1nn(-c2ccccc2)c(C)c1C(=O)OC(C)C(=O)NC1CCCCC1 (stereo not drawn) | -7.8 | 59.0* | 19.2 | -7.3 | 13.7 | 19.1 | -1.0 | 21.4
CC(C)(C)NCC(=Cc1ccccc1)C(=O)c1ccccc1 | -1.1 | 71.9* | 56.0 | 51.4 | 82.3* | 68.0* | 48.5* | 80.2*
COc1ccc(S[C@]2(C(=O)NCc3ccccc3)CC(=O)N[C@@H]2c2ccc(OC)cc2)cc1 | nt | -3.9 | nt | nt | nt | -2.8 | nt | nt
COc1ccccc1-c1cc2nc(-c3ccccc3)cc(N3CCN(C(=O)c4ccco4)CC3)n2n1 | -6.5 | 93.6* | 33.9 | 43.0 | 19.0 | 36.5 | 12.6 | 76.0*
Nc1[nH]c(C(=O)c2ccc(Cl)cc2)c(-c2ccc(Br)cc2)c1C(=O)c1c[nH]c2ccc(F)cc12 | 3.5 | 3.0 | nt | nt | nt | 14.3 | nt | nt
CC1=C(C(=O)NC2CCCc3c2cnn3-c2ccc(F)cc2F)OCCO1 (stereo not drawn) | -1.2 | 47.1* | 28.0 | -2.1 | 35.0 | 21.4 | -3.0 | 25.8
COc1cc(C(=O)O/N=C(\N)c2ccccn2)cc(OC)c1OC | -6.1 | -7.4 | -4.3 | -7.7 | -13.1 | -6.3 | nt | nt
Cc1ccc2nc3sc(C(=O)N4CCN(C)CC4)cc3cc2c1 | nt | -35.4 | nt | nt | nt | nt | nt | nt
COc1ccc2c(c1)Sc1ccc(Cl)cc1N2 | nt | -14.2 | nt | nt | nt | nt | nt | nt
CSc1nc2nc3c(cc2c(=O)n1-c1ccccc1C)CCCC3 | -8.9 | 41.5* | 25.8 | 12.5 | 34.8 | 23.4 | 3.8 | 28.8
Cc1ccc(S(=O)(=O)CC2CSc3nc4ccccc4n32)cc1 (stereo not drawn) | -11.0 | 67.5* | 24.8 | 26.5 | 48.0 | 16.5 | 9.4 | 63.9*
CCNC(=S)NNC(=O)CSc1nc2ccccc2c(=O)n1-c1ccc(Cl)cc1 | nt | 6.5 | nt | nt | nt | -15.3 | nt | nt
Clc1ccc(/C=N/N2CCN(Cc3ccccc3)CC2)cc1 | 2.6 | -3.6 | -7.9 | -25.5 | -8.2 | 16.9 | nt | nt
COC(=O)C1=C(C)N(Cc2ccccc2C(F)(F)F)C(=NCc2cc(OC)c(OC)c(OC)c2)NC1c1ccccc1C(F)(F)F (stereo not drawn) | -8.3 | 3.6 | nt | nt | nt | -4.9 | nt | nt
CCCC(=O)OC[C@H]1CN(C2CCCC2)S(=O)(=O)c2c(Oc3ccc(F)cc3OC)cccc2O1 | -6.0 | 8.3 | nt | nt | nt | 1.0 | nt | nt
Cc1ccc(Nc2nc(-c3ccc(S(=O)(=O)N4CCOCC4)cc3)cs2)cc1 | -2.4 | 37.8* | 8.9 | 11.2 | 21.1 | 9.1 | -0.1 | 18.2
Cc1ccccc1NC(=O)CN(C)S(=O)(=O)c1ccc(-c2ccc(=O)[nH]n2)s1 | 6.7 | -2.7 | -22.7 | -5.3 | -4.7 | 0.2 | nt | nt
COc1ccc(OC)c(S(=O)(=O)N2CCC(C(=O)NCc3cccs3)CC2)c1 | nt | 2.3 | nt | nt | nt | 2.4 | nt | nt
Cc1cc(Br)ccc1NC(=O)CN(C)C(=O)C1CCN(c2ncnc3sc(C)c(C)c23)CC1 | -4.9 | 47.0* | 31.3 | 20.0 | 11.0 | 51.3 | 10.0 | 37.4
CCCOc1ccc(C(=O)NC(=S)NNC(=O)c2c(-c3ccccc3)noc2C)cc1 | 6.4 | -20.2 | -11.4 | -32.0 | -35.1 | -4.7 | nt | nt
O=C1COc2ccc(S(=O)(=O)CCC(=O)N3CCN(c4cccc(Cl)c4)CC3)cc2N1 | -11.2 | 4.3 | -1.6 | -10.7 | -17.8 | -2.1 | nt | nt
Cc1ccnc(SCc2cc(=O)c(OC(=O)c3ccc([N+](=O)[O-])cc3)co2)n1 | nt | 27.1 | nt | nt | nt | nt | nt | nt
N#CCC[C@H]1CC[C@]2(CCCN(c3ccccc3)C2)O1 | nt | -13.3 | nt | nt | nt | -6.3 | nt | nt
CC(C)(C)NC(=O)C1(C)CCC(=O)N1C1CC1 (stereo not drawn) | -8.1 | -7.8 | 0.6 | -9.2 | 2.2 | -28.0 | nt | nt
SMILES | GalR3 antagonist | COUP-TFII inh | NCOA3 inh | SRC1 inh | LRH-1 inv ag | SRC2 inh | VP16 Luc counter | NR2F2 inh conf
COc1cccc(Cn2c(NCc3ccco3)nc3c2c(=O)n(C)c(=O)n3C)c1 | 8.0 | 49.2* | nt | nt | nt | 22.1 | 0.6 | 24.2
COc1ccc(NC(=O)COc2ccccc2Cc2ccccc2)cc1S(N)(=O)=O | -8.4 | 43.5* | 17.6 | 31.0 | 21.9 | -19.4 | -3.1 | 13.2
CN(C)S(=O)(=O)N1CCC(Oc2cccc(C(=O)NCCC3=CCCCC3)c2)CC1 | 0.0 | 55.6* | 12.2 | 5.4 | 10.6 | 27.1 | -8.5 | 16.7
Cc1nc(NCCc2ccc(S(N)(=O)=O)cc2)c2c(C)c(C)sc2n1 | -8.7 | 48.0* | 26.9 | 7.3 | 38.1 | -0.1 | 0.0 | 17.4
CC(=O)N1c2ccc(S(=O)(=O)N3CCC(C(=O)N4CCN(c5cc(Cl)ccc5C)CC4)CC3)cc2CC1C (stereo not drawn) | -5.8 | 43.2* | 14.9 | -30.7 | 2.5 | 16.6 | 4.8 | 18.9
C=CCc1cccc2cc(C(=O)Nc3ccccc3C(=O)O)c(=O)oc12 | -9.6 | 40.7* | 27.5 | -2.6 | 6.2 | -0.1 | -8.2 | 47.0*
COc1ccc([C@H]2N[C@]3(CCCN(Cc4ccccc4)C3=O)[C@H]3C(=O)N(Cc4ccccc4)C(=O)[C@@H]23)cc1 | -6.0 | -0.4 | -13.1 | 0.5 | -1.6 | 15.8 | nt | nt
COc1cc(CC(=O)Nc2cccc(SC)c2)cc(OC)c1OC | -4.5 | 37.4* | 18.3 | 14.8 | 9.5 | 15.7 | -0.8 | 7.0
Cc1ccccc1C(=O)N1CCN(c2ccc(NC(=S)NC(=O)c3ccco3)cc2)CC1 | -3.0 | 46.2* | 24.5 | -8.2 | 23.3 | 23.3 | -7.6 | 17.6
COc1ccc(NC(=O)N(C)C[C@@H]2OCc3cnnn3CCCC(=O)N([C@@H](C)CO)C[C@@H]2C)cc1 | -1.6 | 7.0 | nt | nt | nt | 11.6 | nt | nt
FC(F)(F)c1ccc(/C=N/NC(=S)NC2CCCCC2)cc1 | -5.5 | 9.6 | 7.9 | 0.5 | -20.4 | -21.0 | nt | nt
CC1CCN(c2ccc(-c3cccs3)nn2)CC1 | -11.6 | 45.1* | 40.5 | 17.9 | 32.4 | 62.1* | 19.9* | 42.5*
CC(=O)N1CCCC(c2cc(C(=O)Nc3ccccc3)no2)C1 (stereo not drawn) | -8.7 | 41.0* | 31.2 | 24.9 | 32.5 | 44.5 | 16.6* | 59.1*
CCCOc1ccc(C(=O)Nc2ccc(CN3CCOCC3)cc2)cc1 | -5.8 | 0.1 | -12.6 | -5.7 | -22.1 | 11.4 | nt | nt
COc1cc(NC(=O)c2cccs2)c(C(=O)OCC(=O)c2cc(C)n(-c3ccc(F)cc3)c2C)cc1OC | 0.7 | 19.9 | 43.8 | -1.9 | -13.6 | 13.2 | nt | nt
S=C(NCc1ccc(Cl)cc1)NC1CCN(Cc2ccccc2)CC1 | 11.9 | 51.7* | 23.2 | -23.5 | 15.0 | 34.9 | 6.3 | 19.4
Cc1nc2ccccc2n1Cc1ccccc1Br | -10.4 | 41.0* | 7.1 | 10.8 | 18.2 | 14.1 | -4.1 | 10.0
